Hit rate of the full screen: of about 360,000 compounds, about 3,700 (1%) were called active. Another 2% or so got no clear call; they are omitted.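 The calls were made as follows: active = normalized GFP-positive differentiation at or above the plate's own cutoff, the solvent-only control mean plus 3 SD; inconclusive = no clear call, values can overlap the other calls; inactive = the rest.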 This excerpt belongs to a sample that is enriched for actives.
Test: induction of myeloid progenitor differentiation, primary screen, cell-based, flow cytometry, MLPCN library (AID 624256);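 as to GFP+ MAC1+ double positive: cells exposed to compound for four days before flow analysis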;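 as to normalized GFP-positive differentiation: cells exposed to compound for four days before flow analysis; 0% = DMSO wells and 100% = fulvestrant positive control at 5 µM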
Conditions: ER-HoxA9 myeloid progenitors, lysozyme-GFP differentiation, at 10 µM; GFP+ MAC1+ double positive: measured here: differentiation confirmed by MAC1 staining, stronger effect = higher value; normalized GFP-positive differentiation: stronger effect = higher value

SMILES	GFP+ MAC1+ double positive [%]	outcome	normalized GFP-positive differentiation
CCc1nc2c(OCC(=O)C(C)(C)C)cccn2c1N(C)C(=O)c1ccccc1F	0.3	inactive	–
COc1ccc(S(=O)(=O)NCCCCOc2ccc(Cl)cc2)cc1	0.7	inactive	–
C[C@H]([C@@H](O)[C@@H](O)[C@@H](C)C(C)(C)C)[C@H]1CC[C@H]2C3CC[C@H]4C[C@H](OS(=O)(=O)O)[C@@H](OS(=O)(=O)O)C[C@]4(C)[C@H]3CC[C@]12C (stereo not given in full)	3.3	inactive	–
CC(=O)N1Cc2cc(C(=O)NCc3cccc(F)c3)nc(-c3cccc(C4=CCCC4)c3)c2[C@H]1CCO	0.3	inactive	–
Cc1ccc(Nc2nnc(SC(C)C(=O)NC3CC3)s2)cc1 (stereo not given)	0.7	inactive	–
O=C(OC1CC2CC1[C@H]1CCCCN1C2=O)N1CCOCC1 (stereo not given in full)	0.9	inactive	–
COc1ccc2nc(-c3ccccn3)ccc2c1	0.3	inactive	–
Fc1cccc(Cl)c1COc1ccc(-c2nnco2)cc1	1.8	inactive	–
COC(=O)Cc1ccc(NC(=S)NCc2ccco2)cc1	0.6	inactive	–
CCOC(=O)CC(=O)CSc1nc(-c2ccccc2)cc(-c2ccc(Cl)cc2)c1C#N	26.9	–	14.9% (active)
O=C1Nc2ccccc2NC(c2ccc3c(c2)OCO3)=C1N(Cc1ccc(F)cc1)C(=O)c1ccco1	0.3	inactive	–
Cn1c(=O)c2cc(NC(=O)NCCc3cccs3)ccc2n1Cc1cccc(C(F)(F)F)c1	1.6	inactive	–
COc1ccc(C2C3=C(CCCC3=O)N(CC(=O)O)C3=C2C(=O)CCC3)cc1	17.3	–	322% (active)
C[C@H]1COc2cc(N3CCSCC3)ccc2S(=O)(=O)N1	0.8	inactive	–
CC1CN(Cc2ccccc2)C(=S)NC1=O (stereo not given)	0.4	inactive	–
Cc1ccc(C)c(S(=O)(=O)N2CCN(c3ncnc4sccc34)CC2)c1	2.8	–	41.1% (active)
CN1CCN(c2ccc3c(c2)OC[C@H](Cc2ccccc2)NS3(=O)=O)CC1	1	inactive	–
COc1cccc(CNC(=O)[C@@H]2CCCN2C(=O)[C@@H]2CCCN2C(=O)c2ccccc2)c1	0.5	inactive	–
C[C@@H]1CC2=C(C(=O)OC(C)(C)O2)[C@@H](C2CC2)O1	0.7	inactive	–
CCSc1nc(-c2ccc(OC)cc2)cc(-c2ccc(OC)cc2)c1C#N	7.7	inactive	–
O=C(Nc1cccc(-n2cnnn2)c1)c1cccnc1	2	inactive	–
CCOC(=O)[C@]12CCCC=C1N(CCC1=CCCCC1)C(=O)[C@H](CC(=O)N1CCSCC1)C2	4.4	inactive	–

SMILES	GFP+ MAC1+ double positive [%]	outcome	normalized GFP-positive differentiation
c1ccc2cc3c(NCCN4CCOCC4)ccnc3cc2c1	8.7	–	189% (active)
COC(=O)C1=CN(c2c(C)cc(C)cc2C)C(N)=C(C#N)C1c1cccc(F)c1 (stereo not given)	1.5	inactive	–
CC(=O)Nc1cccc(Nc2ccc(C#N)cc2)c1	0.5	inactive	–
COc1cc(/C=C2/SC(=S)N(Cc3ccccc3)C2=O)cc(OC)c1O	6.9	–	111% (active)
COc1ccc(-c2[nH][nH]c(=O)c2NC(=O)c2ccc([N+](=O)[O-])cc2)cc1	0.8	inactive	–
CCOP(=O)(OCC)C(Cc1ccccc1)N=C(c1ccccc1)c1ccccc1 (stereo not given)	1	inactive	–
OC(c1nc2ccc(F)cc2[nH]1)C(O)c1nc2ccc(F)cc2[nH]1 (stereo not given)	0.4	inactive	–
CN1C[C@@H](CO)O[C@@H](n2cnc3c(N4CCN(CCO)CC4)ncnc32)C1	1.5	inactive	–
COc1ccc(C(=O)C[n+]2ccc(N)c(C)c2C)cc1	10.1	–	39.6% (active)
CCC1CCCCN1S(=O)(=O)Cc1ccccc1Cl (stereo not given)	3	–	98.8% (active)
O=c1nc(NO)ccn1C1CCCO1 (stereo not given)	1.8	inactive	–
O=C(C(=O)N1CCC(c2ccccc2)CC1)c1ccccc1	2.1	inactive	–
O=c1c2ccccc2oc2nc3n(c(=O)c12)CCCS3	7.5	inactive	–
COC(=O)c1ccc2nc(C3CCCCC3)c(Cc3cccc(F)c3)n2c1	0.7	inactive	–
O=S1(=O)CC(N2CCN(CCO)CC2)CN1Cc1cn(Cc2cccc(Cl)c2)nn1 (stereo not given)	1.8	inactive	–
O=C(Nc1ccc(Cl)cc1)c1csc([C@H]2C[C@H](O)[C@@H](CO)O2)n1	0.4	inactive	–
CCN1C(=O)[C@@H]2[C@@H]3CN(S(=O)(=O)c4ccccc4C)[C@@H](c4ccc(Cl)cc4)[C@@H]3C(=O)C[C@@H]2C1=O	0.5	inactive	–
COc1ccccc1Cc1c(-c2ccc(Cl)cc2)nc2c3ccccc3ccn12	0.5	inactive	–
CC(C)N(C(=O)[C@H]1C[C@H](CC(=O)NCCC2=CCCCC2)C(=O)N2CCc3c([nH]c4cc(CCC(=O)N(C)C)ccc34)[C@]12C)C(C)C	0.4	inactive	–
CCOC(=O)C(C(=O)c1ccccc1)C(c1ccccc1)c1nccc2ccccc12 (stereo not given)	0.2	inactive	–
CO[C@@H]1CN(C)C(=O)c2cc(NC(=O)Nc3cc(F)ccc3F)ccc2OC[C@H](C)N(C(=O)c2ccccn2)C[C@@H]1C	1.3	inactive	–
CC1CCCCN1C(=O)Cn1c(=O)oc2cc(S(=O)(=O)N3CCCCC3)ccc21 (stereo not given)	6.7	–	53.2% (active)

SMILES	GFP+ MAC1+ double positive [%]	outcome	normalized GFP-positive differentiation
Cc1nc2c(OCc3cccc(Cl)c3)cccn2c1N(C)CC1CC1	0.4	inactive	–
CCOC(=O)N1CCN(C(=O)C2CC(c3ccc(F)cc3)=NO2)CC1 (stereo not given)	1.8	inactive	–
Cc1ccc(S(=O)(=O)NC(=O)COc2ccccc2C)cc1	0.4	inactive	–
Nc1ncnc2c1ncn2[C@@H]1O[C@H](C(=O)N2CCCN(Cc3ccccc3F)CC2)[C@@H](O)[C@H]1O	1.3	inactive	–
Cc1cc(=O)oc2ccc(OCC(=O)O)cc12	2.2	inactive	–
CC(C)OC(=O)c1ccc(NCc2cc(O)ccc2O)cc1Cl	7.3	–	354% (active)
Cc1ccc(NC(=O)c2ccc(S(=O)(=O)NCC3CCCO3)cc2)cc1C (stereo not given)	0.8	inactive	–
O=C(NCC1CCCCC1)NCC1CCCCC1	5.3	–	9.67% (active)
O=C(O)c1ccc(N/N=C/c2cn(-c3ccccc3)nc2-c2cccs2)cc1	0.5	–	10.8% (active)
CC12CCC(=O)C=C1CCC1C2C(O)CC2(C)C1CCC2(O)C(O)CO (stereo not given)	1.1	inactive	–
Cc1cc(=O)oc2c1c(C)nn2-c1ccc(Cl)cc1	0.3	inactive	–
Cc1ccc(COc2ccc(/C=N/NC(=O)CN3CCCCC3)cc2)cc1	0.2	inactive	–
CC1(C(=O)O)CCCN(C(=O)/C=C/c2ccccc2)C1 (stereo not given)	2.1	inactive	–
O=C(N[C@@H](Cc1ccccc1)C(=O)OCc1ccccc1)c1nc[nH]c1C(=O)N[C@@H](Cc1ccccc1)C(=O)OCc1ccccc1	0.2	inactive	–
Cc1ccccc1Nc1c([N+](=O)[O-])ccc2nonc12	0.6	inactive	–
COc1ccccc1N1CCN(S(=O)(=O)CCNC(=O)c2ccc(OC(C)C)cc2)CC1	1	–	44.1% (active)
COc1ccc(S(=O)(=O)N2CCOCC2)cc1C(=O)Nc1nc2ccccc2s1	27.7	–	33.1% (active)
Cc1ccc2nc(-c3ccco3)c(Cc3cccc(Cl)c3)n2c1	0.9	inactive	–
C#CCNC(=O)C[C@@H]1C[C@@]2(C(=O)OCC)CCCC=C2N(Cc2ccco2)C1=O	1.5	inactive	–
CCCc1nc2c3ccccc3ccn2c1Cc1ccccc1C(F)(F)F	1.1	inactive	–
Cc1cc(C)nc(SCc2nnc(SCC(=O)OC3CCCCC3)o2)n1	1.3	inactive	–
COC(=O)c1ccc(NCc2cc(O)ccc2O)cc1	1.6	inactive	–

SMILES	GFP+ MAC1+ double positive [%]	outcome	normalized GFP-positive differentiation
CSCCC(NS(=O)(=O)c1ccccc1F)C(=O)N1CC=C(c2ccccc2)CC1 (stereo not given)	1.3	–	63.9% (active)
Cc1cc2nc(C)n(CCCNC(=O)Nc3ccccc3)c2cc1C	1.2	–	33% (active)
COC(=O)c1ccc2nc(-c3ccc(F)cc3)c(Cc3ccc(C)cc3)n2c1	0.7	inactive	–
COc1ccccc1CNC(=O)C1CCN(c2nc3ccccc3o2)CC1	4.6	–	9.06% (active)
CC(C)C[C@H]1CNC(=S)N1C[C@H]1CCCN1C[C@H](Cc1ccc(O)cc1)N1C[C@H](Cc2ccc(O)cc2)N(CC2CCCCC2)C1=S	1.3	inactive	–
Clc1ccc(-n2nnnc2-c2cnc(-c3ccccn3)nc2-c2cccs2)cc1	0.7	inactive	–
COc1ccc(CN2CCC(C)(Oc3cccc(F)c3)C2)c2ccccc12 (stereo not given)	0.4	inactive	–
COC(=O)[C@@]12C[C@@H](CC(=O)N3CCCCC3)C(=O)N(Cc3ccc4c(c3)OCO4)C1=CCC(C)(C)C2	1.1	inactive	–
CCOc1ncccc1C(=O)NCCc1ccc(OC)cc1	0.2	inactive	–
COc1ccc(C2CC(c3cccc(OC)c3)=NN2c2ccc(S(N)(=O)=O)cc2)cc1 (stereo not given)	8.9	–	14.9% (active)
O=C(Cn1cc(-c2nnnn2-c2ccc(Cl)cc2)c(=O)c2ccccc21)c1ccccc1	7.2	–	37.5% (active)
Cc1cc2nc(-c3ccc(F)cc3)c(Cc3ccsc3)n2c(C)c1Br	1.3	inactive	–
Cc1cccn2c(=O)c(C=O)c(Nc3ccc(S(N)(=O)=O)cc3)nc12	0.8	inactive	–
COc1ccc([C@H]2CC(=O)C[C@@H](CCn3cc(CC4CCCC4)nn3)O2)cc1	0.4	inactive	–
O=C(NCc1cccnc1)c1cc(C2CCCCN2C(=O)CCc2ccccc2)on1 (stereo not given)	0.7	inactive	–
Cc1ccc(Cl)c(OCC(=O)N2CCc3ccccc3C2)c1	0.3	inactive	–
COc1cc(/C=C2/C(=O)NN(c3ccc(F)cc3)C2=O)cc([N+](=O)[O-])c1O	0.5	inactive	–
Cc1cccc(-c2cnc(C(O)c3ccc4ccccc4c3)[nH]2)c1 (stereo not given)	0.2	inactive	–
COc1cc(/C=N/O)cc(Br)c1OCc1cccc(Cl)c1	0.1	inactive	–

From PubChem BioAssay AID624256 (NMMLSC, 2012)
